PubChem BioAssay (Tox21)
“And” between values parts separate entries of the source, which are not always exact repeats. Equal values may be shown once. Results filed as inconclusive are left out. The source made the active and inactive calls. Unless noted, the call rests on the fitted dose curve; in most records, active means well fitted curve in the direction sought with a large enough effect in the repeat runs; inconclusive means weak or mixed curves; inactive means no such curve, though single readings can be large; an effect the other way counts as inactive or inconclusive.

Key:
[1] = qHTS assay to identify small molecule antagonists of the glucocorticoid receptor (GR) signaling pathway - cell viability counter screen (AID 720693); further: nearly all actives have a fitted effect of over 55% in size
[2] = qHTS assay for identifying genotoxic compounds that show differential cytotoxicity against isogenic chicken DT40 cell lines with known DNA damage response pathways - wild type cell line (AID 743012); further: nearly all actives have a fitted effect of over 60% in size; further: potency means the concentration at half of the fitted maximal effect
Procedure, shortened: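 Viability of DNA repair-proficient chicken DT40 cells was assessed by CellTiter-Glo luminescence following 40 h compound exposure at 37 C/5% CO2.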

[3] = qHTS assay for identifying genotoxic compounds that show differential cytotoxicity against isogenic chicken DT40 cell lines with known DNA damage response pathways - Rev3 mutant cell line (AID 743014); further: nearly all actives have a fitted effect of over 55% in size; further: potency means the concentration at half of the fitted maximal effect
[4] = qHTS assay for identifying genotoxic compounds that show differential cytotoxicity against isogenic chicken DT40 cell lines with known DNA damage response pathways - Rad54/Ku70 mutant cell line (AID 743015); further: nearly all actives have a fitted effect of over 60% in size; further: potency means the concentration at half of the fitted maximal effect
[5] = qHTS assay to identify small molecule antagonists of the androgen receptor (AR) signaling pathway - cell viability counter screen (AID 743033; further: nearly all actives have a fitted effect of over 45% in size)
[6] = molecular target: Androgen receptor (Homo sapiens) (UniProt P10275); assay: qHTS assay to identify small molecule antagonists of the androgen receptor (AR) signaling pathway (AID 743035; active means well fitted inhibition curve with a large enough effect in the signal ratio in the repeat runs, not every such curve was filed as active; the % refers to the signal ratio)
Chain of Androgen receptor (Homo sapiens) (P10275 whole entry, looked up): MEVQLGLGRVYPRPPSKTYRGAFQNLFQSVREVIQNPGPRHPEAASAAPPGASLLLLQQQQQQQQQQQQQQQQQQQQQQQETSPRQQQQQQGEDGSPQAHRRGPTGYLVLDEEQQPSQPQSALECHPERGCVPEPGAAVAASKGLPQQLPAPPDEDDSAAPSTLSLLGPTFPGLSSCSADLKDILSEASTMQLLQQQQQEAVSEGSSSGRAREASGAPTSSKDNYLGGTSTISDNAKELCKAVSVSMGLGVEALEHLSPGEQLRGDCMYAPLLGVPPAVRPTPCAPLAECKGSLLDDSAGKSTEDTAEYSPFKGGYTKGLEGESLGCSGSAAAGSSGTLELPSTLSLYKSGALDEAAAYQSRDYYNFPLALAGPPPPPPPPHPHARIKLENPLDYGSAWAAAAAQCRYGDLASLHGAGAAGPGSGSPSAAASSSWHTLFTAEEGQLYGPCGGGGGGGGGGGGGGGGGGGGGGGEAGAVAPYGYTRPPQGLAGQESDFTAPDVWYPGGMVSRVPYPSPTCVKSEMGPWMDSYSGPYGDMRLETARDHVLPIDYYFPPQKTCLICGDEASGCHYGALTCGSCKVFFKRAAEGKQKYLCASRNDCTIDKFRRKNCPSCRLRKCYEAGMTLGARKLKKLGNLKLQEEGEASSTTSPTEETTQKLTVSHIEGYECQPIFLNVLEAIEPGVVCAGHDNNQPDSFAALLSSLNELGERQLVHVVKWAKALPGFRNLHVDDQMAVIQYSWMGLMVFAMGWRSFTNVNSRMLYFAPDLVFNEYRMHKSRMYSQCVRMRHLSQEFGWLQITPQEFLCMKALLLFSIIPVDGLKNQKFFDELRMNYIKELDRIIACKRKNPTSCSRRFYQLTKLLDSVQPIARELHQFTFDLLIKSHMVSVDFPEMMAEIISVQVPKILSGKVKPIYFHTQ
Procedure, shortened: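 Reporter HEK293 cells were exposed to compounds and R1881 overnight (16 h, 37C); beta-lactamase activity was then quantified by FRET fluorescence.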

[7] = molecular target: Androgen receptor (Homo sapiens) (UniProt P10275); assay: qHTS assay to identify small molecule agonists of the androgen receptor (AR) signaling pathway (AID 743036; active means well fitted activation curve with a large enough effect in the signal ratio in the repeat runs, with a control signal flat, not every such curve was filed as active; the % refers to the signal ratio)
Procedure, shortened: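 Quantitative HTS of the Tox21 10K library in HEK293 cells bearing a stably integrated UAS-controlled beta-lactamase reporter. Compound exposure lasted 16 h at 37C. Reporter activity was detected by FRET substrate fluorescence after 2 h at room temperature.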

[8] = molecular target: Androgen receptor (Homo sapiens) (UniProt P10275); assay: qHTS assay to identify small molecule agonists of the androgen receptor (AR) signaling pathway using the MDA cell line (AID 743040; further: nearly all actives have a fitted effect of over 20% in size)
Procedure, shortened: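 Agonist activity is measured as luciferase luminescence in human MDA-kb2 cells whose MMTV reporter responds to both AR and GR. Compounds in DMSO incubate 16 h at 37C, 0% CO2, and ONE-Glo is read after 30 min.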

[9] = qHTS assay to identify small molecule antagonists of the androgen receptor (AR) signaling pathway using the MDA cell line - cell viability counter screen (AID 743041; further: nearly all actives have a fitted effect of over 45% in size)
Procedure, shortened: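 qHTS viability read-out; MDA-kb2 AR-luc; R1881-stimulated; 16 h exposure at 37C, 0% CO2; CellTiter-Fluor, 30 min; fluorescence intensity.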

[10] = molecular target: Androgen receptor (Homo sapiens) (UniProt P10275); assay: qHTS assay to identify small molecule antagonists of the androgen receptor (AR) signaling pathway using the MDA cell line (AID 743042; further: nearly all actives have a fitted effect of over 55% in size; further: potency means the concentration at half of the fitted maximal effect)
Procedure, shortened: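 MDA-kb2 cells (human breast carcinoma, stably carrying an MMTV-luciferase reporter responsive to AR and GR) were plated at 3,000 cells/well and preincubated 5 hr at 37C, then given compound plus R1881 agonist for 16 h. ONE-Glo luminescence was read.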

[11] = qHTS assay to identify small molecule antagonists of the thyroid receptor (TR) signaling pathway - cell viability counter screen (AID 743064); further: nearly all actives have a fitted effect of over 50% in size; further: potency means the concentration at half of the fitted maximal effect
Procedure, shortened: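 Rat GH3 pituitary tumor cells stably expressing two TR response elements driving luciferase were plated, rested 4 h, then dosed with library compounds and T3 (1 nM final). After 23.5 h at 37 °C, CellTiter-Fluor was added for 30 min and fluorescence recorded.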

[12] = qHTS assay to identify small molecule antagonists of the thyroid receptor (TR) signaling pathway (AID 743065); further: nearly all actives have a fitted effect of over 55% in size; further: potency means the concentration at half of the fitted maximal effect
Procedure, shortened: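 GH3.TRE-Luc rat pituitary cells carrying two TR response elements driving luciferase were plated for 4 h, given compound plus 1 nM T3 (final), and incubated 23.5 h at 37 C. ONE-Glo luminescence measured reporter inhibition; CellTiter-Fluor fluorescence tracked cytotoxicity.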

[13] = tested on: thyroid hormone receptor (rat, GH3 cells); assay: qHTS assay to identify small molecule agonists of the thyroid receptor (TR) signaling pathway (AID 743066; calls by dose curve)
[14] = molecular target: Estrogen receptor (Homo sapiens) (UniProt P03372); assay: qHTS assay to identify small molecule antagonists of the estrogen receptor alpha (ER-alpha) signaling pathway (AID 743069; active means well fitted curve in the direction sought with a large enough effect in the signal ratio in the repeat runs, not every such curve was filed as active; the % refers to the signal ratio)
Chain of Estrogen receptor (Homo sapiens) (P03372 whole entry, looked up): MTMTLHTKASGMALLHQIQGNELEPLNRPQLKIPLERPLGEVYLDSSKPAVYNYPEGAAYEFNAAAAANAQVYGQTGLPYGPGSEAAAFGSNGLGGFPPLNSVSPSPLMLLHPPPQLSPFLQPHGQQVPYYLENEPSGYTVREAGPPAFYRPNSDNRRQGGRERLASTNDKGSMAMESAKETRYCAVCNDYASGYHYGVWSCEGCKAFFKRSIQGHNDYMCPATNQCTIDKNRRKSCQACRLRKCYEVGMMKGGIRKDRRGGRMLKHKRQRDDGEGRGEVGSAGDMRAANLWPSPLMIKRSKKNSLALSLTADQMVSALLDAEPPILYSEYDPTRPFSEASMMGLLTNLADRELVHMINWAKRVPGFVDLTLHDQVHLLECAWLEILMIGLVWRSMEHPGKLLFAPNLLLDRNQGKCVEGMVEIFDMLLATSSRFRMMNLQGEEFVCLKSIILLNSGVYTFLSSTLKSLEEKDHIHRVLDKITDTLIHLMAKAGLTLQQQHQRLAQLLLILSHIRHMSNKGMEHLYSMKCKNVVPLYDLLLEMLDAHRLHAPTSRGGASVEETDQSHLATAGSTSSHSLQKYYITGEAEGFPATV
Procedure, shortened: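 Screening used a UAS-driven beta-lactamase reporter integrated into HEK293 cells expressing ER-alpha, stimulated with 17beta-estradiol alongside test compounds over 18 hr at 37C; signal came from LiveBLAzer B/G FRET fluorescence.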

[15] = qHTS assay to identify small molecule antagonists of the estrogen receptor alpha (ER-alpha) signaling pathway - cell viability counter screen (AID 743074; calls by dose curve; further: nearly all actives have a fitted effect of over 45% in size)
[16] = molecular target: Estrogen receptor (Homo sapiens) (UniProt P03372); assay: qHTS assay to identify small molecule agonists of the estrogen receptor alpha (ER-alpha) signaling pathway (AID 743075; calls by dose curve)
[17] = molecular target: Estrogen receptor (Homo sapiens) (UniProt P03372); assay: qHTS assay to identify small molecule agonists of the estrogen receptor alpha (ER-alpha) signaling pathway using the BG1 cell line (AID 743079); further: nearly all actives have a fitted effect of over 20% in size
[18] = qHTS assay to identify small molecule antagonists of the estrogen receptor alpha (ER-alpha) signaling pathway using the BG1 cell line (AID 743080; calls by dose curve;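 further: BG1 cells stimulated with 17beta-estradiol alongside compound; series mostly up to about 70 µM; nearly all actives have a fitted effect of over 25% in size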)
Procedure, shortened: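 Readout is ONE-Glo luminescence, taken 30 min at room temperature after reagent addition, preceded by a CellTiter-Fluor viability read; BG1-Luc-4E2 cells had received compound and 17beta-estradiol for 21.5 h at 37 C.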

[19] = qHTS assay to identify small molecule antagonists of the estrogen receptor alpha (ER-alpha) signaling pathway using the BG1 cell line - cell viability counter screen (AID 743081);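 further: compound given together with 17beta-estradiol as the ER stimulus; series mostly up to about 70 µM; nearly all actives have a fitted effect of over 45% in size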
[20] = molecular target: Aromatase (Homo sapiens) (UniProt P11511); assay: qHTS assay to identify aromatase inhibitors (AID 743083)
Chain of Aromatase (Homo sapiens) (P11511 whole entry, looked up): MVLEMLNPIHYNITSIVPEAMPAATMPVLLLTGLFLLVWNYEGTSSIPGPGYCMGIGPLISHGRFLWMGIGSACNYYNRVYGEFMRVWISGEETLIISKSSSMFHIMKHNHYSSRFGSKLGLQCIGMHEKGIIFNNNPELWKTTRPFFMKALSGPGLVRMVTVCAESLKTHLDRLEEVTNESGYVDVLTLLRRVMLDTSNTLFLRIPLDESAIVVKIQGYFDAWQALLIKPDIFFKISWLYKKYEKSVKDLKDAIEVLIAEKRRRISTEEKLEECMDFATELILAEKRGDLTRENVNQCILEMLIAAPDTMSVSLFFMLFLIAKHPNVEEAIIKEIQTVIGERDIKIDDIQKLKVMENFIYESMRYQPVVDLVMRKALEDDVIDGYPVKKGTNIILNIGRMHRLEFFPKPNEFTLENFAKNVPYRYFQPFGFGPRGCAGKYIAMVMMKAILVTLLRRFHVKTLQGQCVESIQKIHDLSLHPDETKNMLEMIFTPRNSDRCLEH

Measured: Potency

ClC(Cl)(Br)Br
inactive: all assays above

OCCOc1ccc(OCCO)cc1
not listed: [6] | [7] | [8] | [10]
inactive: all other assays above

CCCCCOC(=O)CCCCC
not listed: [6] | [7] | [8] | [10] | [15] | [18]
inactive: all other assays above

OC1CCCCC1c1ccccc1 (configuration not stated)
not listed: [6] | [18]
inactive: all other assays above

CN(C)CCCSc1ccccc1NC(=O)/C=C/c1ccccc1
active: [2] 26.6 µM | [3] 13.3 µM | [4] 29.8 µM | [11] 26.6 µM | [12] 23.7 µM
not listed: [6] | [7] | [8] | [10] | [15] | [19]
inactive: all other assays above

C=C[Si](OC(=C)C)(OC(=C)C)OC(=C)C
not listed: [6] | [7] | [8] | [10] | [17] | [18]
inactive: all other assays above

CC(=O)CC(C)C
not listed: [11] | [14] | [16] | [17] | [18] | [19] | [20]
inactive: all other assays above

C=C(C)C(=O)OCCCCCCCC(C)C
not listed: [11]
inactive: all other assays above

CN1C(=O)N(C)C(O)C1O (configuration not stated)
not listed: [6] | [7] | [8] | [10]
inactive: all other assays above

CC(C)(O)C#CC(C)(C)O
not listed: [6] | [7] | [8] | [10]
inactive: all other assays above

CCCCC/C=C\CCC=O
not listed: [7] | [8] | [10]
inactive: all other assays above

Cc1ccc(C#N)cc1
not listed: [6] | [7] | [8] | [10]
inactive: all other assays above

CC(C)(C)NCCNC(C)(C)C
not listed: [6] | [7] | [8] | [10]
inactive: all other assays above

CC1(C)C(O)C(C)(C)C1O (configuration not stated)
not listed: [7]
inactive: all other assays above

COc1ccc2c(c1)c(CC(=O)OCC(=O)O)c(C)n2C(=O)c1ccc(Cl)cc1
not listed: [7] | [14] | [16] | [17] | [18] | [19]
inactive: all other assays above

CC(C)(c1ccc(O)cc1)c1ccc(O)cc1
active: [2] 27.3 µM | [3] 67.8 µM and 50.4 µM | [4] 49.2 µM | [10] 59.2 µM | [12] 61.1 µM
not listed: [6] | [11] | [14] | [16] | [17]
inactive: all other assays above

CCCCOCCOCCOCc1cc2c(cc1CCC)OCO2
active: [2] 24.6 µM | [4] 34.7 µM
not listed: [12] | [14] | [16] | [17] | [18]
inactive: all other assays above
